# Measurements reported in PubChem BioAssay (NCI).
# This is part of a sample that, as a whole, favours compounds with a hit. Of some 83,000 tested, about 20% had one in any assay.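 96-well plates, one dose, 48 hours. Percent growth reported; active if below 10.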 Values without a mark were called inactive. Activity calls are given as the source filed them.
# System: HL-60(TB) leukemia
# Assay: NCI-60 one-dose screen, 48 h (100 = growth as untreated, 0 = no growth, -100 = all killed)
# Settings: 10 µM unless noted
row,Compound,growth
1,CCOC(=O)CNN,113%
2,C=C(C)[C@@H]1CC[C@]2(CO)CC[C@]3(C)[C@H](CC[C@@H]4[C@@]5(C)CCC(NCCc6ccc(O)cc6)C(C)(C)[C@@H]5CC[C@]43C)[C@@H]12 (some centres not stated),-50.4% (active)
3,O=C(CN1C(=O)S/C(=C\c2ccccc2)C1=O)Nc1ncc(Cc2ccccc2Cl)s1,95.1%
4,COc1cccc(-c2nc3occn3c2-c2ccnc(NCCCNS(=O)(=O)c3ccc(C(F)(F)F)cc3)n2)c1,116%
5,O=S1(=O)NCCCN1CCNc1nccc(-c2c(-c3cccc(O)c3)nc3sccn23)n1,73.3%
6,CCOC(=O)C1=C(C(F)(F)F)NC(=O)NC1CN1C(=O)c2ccccc2C1=O (configuration not stated),46.2%
7,CC1=CC(=Nc2ccc(N(C)C)cc2)C=C(C)C1=O,42.8%
8,COc1ccc(S(=O)(=O)n2cc(C3OC(c4cc(OC)c(OC)c(OC)c4)=NN3C(C)=O)c3ccccc32)cc1OC (configuration not stated),111%
9,COc1ccc(CNc2c3ccccc3nc3ccccc23)cc1,43%
10,O=C([C@H]1C[C@H]1c1ccc(S(F)(F)(F)(F)F)cc1)N1CCN(c2cc(Cl)ccc2C(F)(F)F)CC1,83.5%
11,COc1cccc(C2CC(=O)Nc3cc4c(cc32)CCC4)c1OC (configuration not stated),10.4%
12,O=C1c2ccccc2C(=O)c2c(NCCN=Cc3ccccc3O)cccc21,44%
13,CCOC(=O)C(Nc1ccccc1)C(=O)OCC,101%
14,COC(=O)c1ccc(NC(N)=NCC(C)(C)COc2ccc(C(F)(F)F)cc2)nc1,-49% (active)
15,Clc1ccc(Cn2cc(-c3nc4ccc(Br)nc4n3Cc3ccc(Cl)cc3)c3cccnc32)cc1,94.1%
16,NC(N)=N/N=C/c1ccc([N+](=O)[O-])o1,76.1%
17,O=C1NN(C(=O)c2ccc(O)cc2)C(c2ccccc2)=N/C1=C\c1cn(-c2ccccc2)nc1-c1ccccc1,85.7%
18,Cc1nccc2c3ccc(OCc4cn(-c5ccc(Br)cc5)nn4)cc3n(CCCc3ccccc3)c12,46.1%
19,Clc1ccc(CN2COc3c(ccc4cccnc34)C2)cc1Cl,-63.5% (active)
20,COC(=O)c1c2c(n3ccc(C)cc13)C(=O)c1ccccc1C2=O,57.6%
21,CC1(C)CCc2cc(-c3ccn(S(=O)(=O)c4ccc(Cl)cc4)n3)ccc2O1,71.9%
22,CCCCC/C=C/CCC(=O)N[C@H]1[C@H](Oc2c3cc4cc2Oc2ccc(cc2Cl)[C@@H](O[C@@H]2O[C@H](CO)[C@@H](O)[C@H](O)[C@H]2NC(C)=O)[C@@H]2NC(=O)[C@H](NC(=O)[C@@H]4NC(=O)[C@H]4NC(=O)[C@@H](Cc5ccc(c(Cl)c5)O3)NC(=O)[C@@H](N)c3ccc(O)c(c3)Oc3cc(O)cc4c3)c3ccc(O)c(c3)-c3c(O[C@H]4O[C@H](CO)[C@@H](O)[C@H](O)[C@@H]4O)cc(O)cc3[C@H](C(=O)O)NC2=O)O[C@H](CO)[C@H](O)[C@@H]1O,105%
23,COc1ccc(/C(CS(=O)(=O)c2ccccc2)=N\O)cc1,99.5%
24,O=C1c2ccccc2OC=C(c2ccccc2)N1CCCCNc1ccc(F)cc1,45.3%
25,Cc1cc(NC(=O)Nc2cc(Cl)ccc2C)no1,88.4%
26,C[C@@H]1C(=O)[C@@H]2C[C@@H](O)[C@@H](O)C[C@]2(C)[C@H]2CC[C@@]3(C)C(=C12)CC[C@@H]3[C@@](C)(O)[C@H](O)CCC(C)(C)O,85.7%

row,Compound,growth
1,O=C(Nc1cc(Cl)cc2c1-c1ccc(Cl)cc1C2O)C(Cl)Cl (configuration not stated),76.2%
2,COc1ccc2cc(-c3nn(-c4ccc(C(=O)O)cc4)cc3CO)ccc2c1,50.3%
3,NCCOc1ccccc1/C=C1\c2ccccc2-c2ccc([N+](=O)[O-])cc21,-59.3% (active)
4,CCCC(=O)NC(c1ccc2c(c1)OCO2)c1cc(Cl)c2cccnc2c1O (configuration not stated),-19.5% (active)
5,O=C1/C(=C\c2cccn2Cc2ccccc2)c2ccccc2N1c1c(Cl)cccc1Cl,71%
6,COc1cc(C2C3=C(COC3=O)Nc3cc4c(cc32)CCC4)cc2c1OCO2 (configuration not stated),10.4%
7,COc1ccc2c(c1)O/C(=C\c1ccc([N+](=O)[O-])s1)C2=O,7.46% (active)
8,COc1ccc(C2CC(=O)c3c(O)cc(OC4OC(COC5OC(C)C(O)C(O)C5O)C(O)C(O)C4O)cc3O2)cc1O (configuration not stated),131%
9,O=C(Cc1ccc2c(c1)OCCO2)Nc1nc2ccc(F)cc2s1,99.6%
10,COc1ccc2[nH]c(C(=O)OCc3ccc4c(Cl)cc(Cl)c(O)c4n3)cc2c1,-30.4% (active)
11,CCCCOc1ccc(/C=C2/SC(N3CCCC3)=NC2=O)cc1,98%
12,Fc1ccc(-c2nnc(-c3c(-c4ccc(F)cc4)nc4ccccn34)o2)cc1,103%
13,CC#Cc1nc(Nc2cc(C)[nH]n2)c2ccccc2n1,4.13% [100 µM] (active)
14,CCCCCCCCCC1=NC(C)(C)CN1C(C)(C)CO,-20.8% (active)
15,O=[N+]([O-])c1ccc(-c2ncc(-c3ccc(O)cc3O)[nH]2)cc1,145%
16,O=C(O)C(Cc1ccccc1)N1C(=O)/C(=C/C(Cl)=C/c2ccc([N+](=O)[O-])cc2)SC1=S (configuration not stated),-8.33% (active)
17,CCCCNC(=O)NS(=O)(=O)c1ccc(N2N=C(c3cc(C)ccc3C)CC2c2cc(OC)c(OC)c(OC)c2)cc1 (configuration not stated),-16.1% (active)
18,CC1=NN(c2ccc(S(=O)(=O)O)cc2)C(=O)C1N=Nc1ccc(-c2ccc(N=Nc3ccc(OS(=O)(=O)c4ccc(C)cc4)cc3)c(S(=O)(=O)O)c2)cc1 (configuration not stated),108%
19,S=c1[nH]nc(Cc2ccccc2)c(=S)[nH]1,98.5%
20,O=C1CNc2cc(Cl)ccc2N1,99.7%
21,COC(=O)C(Cc1cnc[nH]1)N1CC(=O)N2[C@@H](c3ccccc3)SC[C@H]2C1=O (some centres not stated),90.3%
22,CS(=O)(=O)Nc1cc(-c2cc3ncc(C#N)c(Nc4ccc(Oc5ccccc5)c(Cl)c4)c3s2)cnc1Cl,64.6%
23,CCOC(=O)c1c(O)c2cc(-c3ccccc3)nc(OCC)c2c(=O)n1C,156%
24,CC1(C)CC[C@]2(C(=O)OC(=O)[C@]34CCC(C)(C)C[C@@H]3C3=CC[C@@H]5[C@@]6(C)CCC(=O)C(C)(C)[C@@H]6CC[C@@]5(C)[C@]3(C)CC4)CC[C@]3(C)C(=CC[C@@H]4[C@@]5(C)CCC(=O)C(C)(C)[C@@H]5CC[C@]43C)[C@H]2C1,6.37% [100 µM] (active)
25,O=C(CSc1nnc(-c2ccc(Cl)cc2)o1)Nc1ccc(C(=O)/C=C/c2ccccc2)cc1,97.1%
26,CCNc1ccc2ccccc2c1N=Nc1ccc(N=Nc2ccccc2)cc1,108%

row,Compound,growth
1,Cn1cc(-c2nonc2-c2c[nH]c3ccc(F)cc23)c2cccnc21,91.7%
2,CC(=O)N1N=C(c2cccc(Nc3ccncc3)c2)CC1c1ccc2c(c1)OCO2 (configuration not stated),90.3%
3,O=C(Oc1ccccc1)c1cc(O)c(O)c(O)c1,-5.58% (active)
4,COC(=O)[C@H](Cc1ccc(O)cc1)NC(=O)[C@@H](OC)[C@@H]1Cc2cc3cc(OC4CC(OC5CC(O)C(O)C(C)O5)C(O)C(C)O4)c(C)c(O)c3c(O)c2C(=O)[C@H]1OC1CC(OC2CC(OC3CC(C)(O)C(O)C(C)O3)C(O)C(C)O2)C(O)C(C)O1 (some centres not stated),8.2% (active)
5,COc1ccc2c(c1)C(=O)c1c-2c(=O)n(CCCCCCC(=O)NO)c2ccccc12,12.7%
6,CSc1ccccc1C#C/C=C\C#Cc1ccccc1N1CCCCC1=O,107%
7,CC(=O)OCC1OC(OC2=C(CC=C(Cl)Cl)C(=O)c3ccccc3C2=O)C(OC(C)=O)C(OC(C)=O)C1OC(C)=O (configuration not stated),0.376% (active)
8,CCc1ccc(C(c2ccc(CC)cc2)C(Cl)(Cl)CCl)cc1,77.2%
9,COc1ccc2c(c1)C(=O)c1c-2c(OCCN(C)C)nc2ccccc12,25.4%
10,CN1CCN(c2nc3scc(-c4ccccc4)c3c(=O)[nH]2)CC1,90.8%
11,CNC(=O)c1cc(Oc2ccc3nc(NC(=O)Nc4ccc(Cl)c(C(F)(F)F)c4)sc3c2)ccn1,97.2%
12,CCCCCCCCNc1cc2c3c(c1)CCCN3CCC2,-3.66% (active)
13,Cc1c(/C=C/[N+](=O)[O-])ccc2c1[nH]c1ccccc12,67.3%
14,CC(C)c1cccc(C#N)c1,112%
15,CNC(=O)N/N=C/c1ccc([N+](=O)[O-])o1,66.4%
16,CC(C)=NNc1ncnc2c1ncn2C1OC(CO)C(O)C1O (configuration not stated),6.58% (active)
17,Cc1cccc2nc3ccccc3c(Nc3ccc(NS(C)(=O)=O)cc3)c12,1.14% (active)
18,FC(F)(F)c1ccc2c(c1)n1cnnc1c1nncn21,104%
19,Nc1nc2c(c3cnccc13)C(c1ccc(Cl)c(Cl)c1)Cc1cnccc1-2 (configuration not stated),-16.5% (active)
20,CCCC1OC(c2ccc(C(C)C)cc2)OCC1CC (configuration not stated),92.7%
21,CC(C)C1=CC2=C(C=O)C[C@@H]3[C@](C)(CCC[C@@]3(C)C(=O)OCC#CCN3CCCC3)[C@H]2CC1,54.5%
22,Nc1nc(-c2ccccn2)cc(-c2cc(-c3ccccn3)nc(N)n2)n1,105%
23,Cc1nn(-c2ccc(-c3ccc(OC(F)(F)F)cc3)cc2)c2nc(Cc3ccccc3)nc(N)c12,88.3%
24,CN(C)c1ccc(-n2nc3ccccc3n2)cc1,90.5%
25,O=C(C[n+]1ccn(CC(OCc2ccc(Cl)cc2Cl)c2ccc(Cl)cc2Cl)c1)c1ccc(F)cc1 (configuration not stated),-51.8% (active)
